The list is not random: actives were taken first. Their share in the collection is about 21%.
DRD3 antagonist: qHTS of D3 Dopamine Receptor Antagonist: qHTS; D3R cells, DiscoveRx beta-arrestin luminescence, antagonist mode; active compounds read low; max response, negative = inhibition, %; 360,000 compounds, 2.5% hits; AID 652054, 2013; in the data active = max response below about -50%; inconclusive = no clear call, values can overlap the other calls
Target sequence (P35462 whole entry, looked up): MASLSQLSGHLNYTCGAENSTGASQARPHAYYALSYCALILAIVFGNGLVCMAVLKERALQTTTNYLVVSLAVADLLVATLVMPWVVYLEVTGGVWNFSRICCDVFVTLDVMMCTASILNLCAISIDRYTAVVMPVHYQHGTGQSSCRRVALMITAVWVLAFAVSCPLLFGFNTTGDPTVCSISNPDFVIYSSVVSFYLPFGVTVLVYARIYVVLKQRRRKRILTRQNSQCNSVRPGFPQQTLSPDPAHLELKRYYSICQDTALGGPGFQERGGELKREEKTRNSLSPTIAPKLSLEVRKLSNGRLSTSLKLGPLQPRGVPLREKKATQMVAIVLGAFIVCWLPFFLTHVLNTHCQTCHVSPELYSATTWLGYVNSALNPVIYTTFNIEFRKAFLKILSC
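Cells plated overnight at 1500 cells/well, then exposed to library compounds with dopamine controls for 90 minutes at 37 degrees C. DiscoveRx reagent added for 30–60 minutes at room temperature; luminescence read, quantitative HTS format.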
IL-1B inflam inh: qHTS for Inhibitors of Inflammasome Signaling: IL-1-beta AlphaLISA Primary Screen | THP-1 LPS/ATP IL-1B secretion, AlphaLISA, 16 h; active compounds read low | activity change, % at 57.5 µM | 360,000 compounds, 4.7% hits; in the data active = activity change below about -50%; inconclusive = mostly about -30% to -49%
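Secreted IL-1B measured by AlphaLISA bead assay after 16 h compound exposure of THP-1 cells; compounds (final up to 57.5 uM) added 1 h before LPS (250 ng/mL) and ATP (1.25 mM) stimulation; lower signal means less secretion.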
TDP1 cell noCPT: qHTS for Inhibitors of human tyrosyl-DNA phosphodiesterase 1 (TDP1): qHTS in cells in absence of CPT. Potency, µM (series often up to 46.2 µM), most hits filed as inhibitors. 420,000 compounds, 15% hits. DT40 Tdp1-/- hTDP1 cells, no CPT, ATP luminescence, 48 h; note: nearly all actives have a fitted effect of over 55% in size
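No-CPT arm: Tdp1-/-;hTDP1 DT40 cells (400/well) plus compounds, incubated ≥48 hr at 37 °C. Readout CellTiter-Glo luminescence.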
DT40 TDP1 CPT: qHTS for Inhibitors of human tyrosyl-DNA phosphodiesterase 1 (TDP1): qHTS in cells in presence of CPT. chicken DT40 Tdp1-/-;hTDP1 cells + 20 nM CPT, ATP luminescence, 48 h. Potency, µM (doses to about 46.2 µM), most hits filed as inhibitors. 420,000 compounds, 12% hits; note: nearly all actives have a fitted effect of over 55% in size
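Cell growth measured by CellTiter-Glo luminescence after a minimum 48 h, 37 C compound exposure with 20 nM CPT in Tdp1-knockout DT40 cells stably expressing hTDP1, seeded 400/well; qHTS titration format.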
DRD3 agonist: qHTS of D3 Dopamine Receptor Agonist: qHTS | D(3) dopamine receptor (Homo sapiens), P35462 | D3R DiscoveRx beta-arrestin cells, luminescence, 90 min | max activation, % | 410,000 compounds, 0.58% hits; in the data active = max activation above about 30%
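Cells at 1500/well, incubated overnight, then treated with pinned compounds (dopamine as control) for 90 min at 37 degrees C. DiscoveRx reagent added for 30 - 60 minutes at room temperature; luminescence read.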
ClpP mod: qHTS Assay for Activators of ClpP; purified B. subtilis ClpP, FRET peptide cleavage, 20 min; Potency, µM (top dose mostly 57.5 µM); 340,000 compounds, 1.9% hits; AID 651965, 2013; active = well fitted falling curve with a large enough effect; inconclusive = small, poorly fitted or top-dose-only effect; inactive = no such curve, though single readings can be large or run the other way; note: the source files actives as falling curves though it sought activators and does not explain the sign; nearly all actives have a fitted effect of over 65% in size
Target sequence (P80244 whole entry, looked up): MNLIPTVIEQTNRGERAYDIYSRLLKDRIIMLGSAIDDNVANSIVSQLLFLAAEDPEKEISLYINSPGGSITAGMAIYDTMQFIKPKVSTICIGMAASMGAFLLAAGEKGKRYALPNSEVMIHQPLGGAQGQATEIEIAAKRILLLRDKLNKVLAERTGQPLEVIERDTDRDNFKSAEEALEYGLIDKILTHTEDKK
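Purified B. subtilis ClpP, 10 microg/mL final in Tris/HCl pH8 with KCl, BSA, glycerol and Tween-20, cleaved an Abz/nitrotyrosine-quenched decapeptide. Fluorescence (ex 320, em 430) was read at 0 and 20 min at room temperature. Delta was normalized to 5.8 microM ADEP and DMSO/no-enzyme controls.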
Each line names hits and unclear results; the compound was inactive in the other large screens. Unless noted, calls come from the whole dose curve; as a rule, active = well fitted inhibition curve with a large enough effect; inconclusive = small, poorly fitted or top-dose-only effect; inactive = flat fitted curve, though single readings scatter.

CCCc1nc2oc3c(NCCCN(C)C)ncnc3c2c2c1CCCC2	TDP1 cell noCPT inconclusive, DT40 TDP1 CPT inconclusive (no result: IL-1B inflam inh, ClpP mod)
COc1ccccc1N1CCN(S(=O)(=O)c2cc(-c3cc(C)no3)ccc2C)CC1	TDP1 cell noCPT 18µM, DT40 TDP1 CPT 21µM (no result: DRD3 antagonist, IL-1B inflam inh)
CN(C)S(=O)(=O)c1cccc(NC(=O)c2ccc3c(c2)OCCO3)c1	TDP1 cell noCPT 15µM, DT40 TDP1 CPT 15µM
COC(=O)[C@@]12C[C@@H](CC(=O)NCc3cccs3)C(=O)N(Cc3cccc4ccccc34)C1=CCC(C)(C)C2	TDP1 cell noCPT inconclusive, DT40 TDP1 CPT inconclusive
Cc1ccc(-c2cc(C(=O)N3CCN(S(=O)(=O)c4ccc(Br)cc4)CC3)[nH]n2)cc1C	TDP1 cell noCPT 8.2µM, DT40 TDP1 CPT 9.2µM (no result: DRD3 antagonist, IL-1B inflam inh)
Cc1ccc(CNC(=O)Cn2ccn(-c3ccc(F)c(F)c3)c(=O)c2=O)cc1	none (no result: DRD3 antagonist, IL-1B inflam inh)
COc1ccc(-c2sc3ccccc3c2C#CCCO)cc1	TDP1 cell noCPT inconclusive, DT40 TDP1 CPT 26µM
COC(=O)c1ccc(NC(=S)NC2c3ccccc3CC2O)cc1 (centres undefined)	none (no result: ClpP mod)
CC(C)c1ccc(NC(=O)c2cn(C3CCCCC3)c(=O)c3c2c2ccccc2n3C)cc1	ClpP mod 25.1µM (no result: DRD3 antagonist, IL-1B inflam inh)
Cc1cc(C)cc(NC(=O)CCCn2c3ccccc3c(=O)c3ccccc32)c1	TDP1 cell noCPT 23µM, DT40 TDP1 CPT inconclusive (no result: DRD3 antagonist, IL-1B inflam inh)
CCOC(=O)c1c(-c2ccccc2)csc1NC(=O)CSc1nc(N)cc(N)n1	TDP1 cell noCPT 8.2µM, DT40 TDP1 CPT inconclusive
COC(=O)c1c(C)sc(-c2c(-c3cccc(Cl)c3)[nH]c3c2c(=O)[nH]c(=O)n3C)c1O	TDP1 cell noCPT inconclusive, DT40 TDP1 CPT inconclusive (no result: DRD3 antagonist, IL-1B inflam inh)
COc1ccc(-c2sc3ccccc3c2C#CCO)cc1	none
CC(=O)c1ccc(OCC(O)CN2CC(C)OC(C)C2)cc1 (centres undefined)	DRD3 antagonist -55
Cc1cccc(Cn2c(C)c(C)c3cc(C(=O)NCc4ccc(C)o4)ccc32)c1	TDP1 cell noCPT inconclusive, DT40 TDP1 CPT inconclusive (no result: DRD3 antagonist, IL-1B inflam inh)
COc1ccc(F)cc1C(=O)C1CCCN(Cc2c(C)n(C)n(-c3ccccc3)c2=O)C1 (centres undefined)	DRD3 antagonist -55.3 (no result: ClpP mod)
COc1ccc(C2CC2C(C)=O)cc1 (centres undefined)	none (no result: ClpP mod)
CCc1ccc(NC(=O)c2ccc(Cn3nc(N4CCN(c5ccccc5)CC4)ccc3=O)o2)cc1	TDP1 cell noCPT inconclusive, DT40 TDP1 CPT inconclusive (no result: DRD3 antagonist, IL-1B inflam inh)
COc1cccc(CNCCO)c1OCc1ccc(Cl)cc1	DT40 TDP1 CPT inconclusive
O=C(NCc1ccccc1Cl)c1cc2c(s1)-c1ccccc1SC2	TDP1 cell noCPT inconclusive, DT40 TDP1 CPT inconclusive, ClpP mod 25µM (no result: DRD3 antagonist, IL-1B inflam inh)
COc1ccc(CNC(=O)CN(Cc2ccc(Cl)cc2)S(=O)(=O)c2ccccc2)cc1	IL-1B inflam inh inconclusive, TDP1 cell noCPT inconclusive, DT40 TDP1 CPT inconclusive
CN(C(=O)COC(=O)Cn1c(C(F)(F)F)nc2ccccc21)c1c(N)n(Cc2ccccc2)c(=O)[nH]c1=O	none
COc1ccc(CCc2nnc(CCC(=O)N(C)Cc3ccnc4ccccc34)o2)cc1	TDP1 cell noCPT 4.6µM, DT40 TDP1 CPT inconclusive (no result: ClpP mod)
COc1ccc(S(=O)(=O)N2CCCCCC2)cc1C(=O)OCc1cccc(OC)c1OC	none
CN1CCC(OC(=O)C(Oc2ccc(Cl)cc2)Oc2ccc(Cl)cc2)CC1	none (no result: DRD3 antagonist, IL-1B inflam inh, ClpP mod)
COc1ccc(C2CC(=O)c3c(O)cc(O)cc3O2)cc1O (centres undefined)	TDP1 cell noCPT inconclusive
Cc1cc2nccc(/C=C/c3ccc(N(C)C)cc3)c2cc1C	TDP1 cell noCPT inconclusive, DT40 TDP1 CPT inconclusive (no result: DRD3 antagonist, IL-1B inflam inh, DRD3 agonist)
CCCN(CC1CCCO1)C(=O)CCc1nnc(CCc2ccc(OC)cc2)o1 (centres undefined)	TDP1 cell noCPT inconclusive, DT40 TDP1 CPT 23µM
Cc1ccc(CNC(=O)C2CCCN(c3ncnc4onc(-c5ccc(F)cc5)c34)C2)cc1 (centres undefined)	TDP1 cell noCPT 18µM, DT40 TDP1 CPT inconclusive (no result: DRD3 antagonist, IL-1B inflam inh)
C#CCNC(=O)C[C@@H]1C[C@@]2(C(=O)OC)CCCCC=C2N(CCCCCCCC)C1=O	TDP1 cell noCPT 23.1µM, DT40 TDP1 CPT 16.4µM
O=C1/C(=C/c2ccc([N+](=O)[O-])cc2)CCC1C1CCCC1 (centres undefined)	none
C=CC[C@H](c1ccc(F)cc1)N(CC(C)C)S(=O)(=O)C=C	TDP1 cell noCPT 11µM, DT40 TDP1 CPT inconclusive (no result: DRD3 antagonist, IL-1B inflam inh, DRD3 agonist)
O=C1C[C@H]2C=CCc3cccc(c32)CN1Cc1ccc(Cl)cc1	TDP1 cell noCPT 13µM, DT40 TDP1 CPT inconclusive (no result: DRD3 antagonist, IL-1B inflam inh, DRD3 agonist)
COC(=O)c1c(O)cc(C(C)(C)C)n(-c2ccc(F)cc2)c1=O	none
Cc1ccc(CN2CC(C(=O)N(C)CC(=O)Nc3cccc(F)c3)CC2=O)cc1 (centres undefined)	none
CCS(=O)(=O)N1CCC(C(=O)Nc2cc(C)ccc2O)CC1	TDP1 cell noCPT inconclusive
Cc1c(CCOC(=O)c2ccccc2)sc[n+]1CC(=O)c1ccc(Br)cc1	IL-1B inflam inh -65, TDP1 cell noCPT inconclusive, DT40 TDP1 CPT inconclusive (no result: ClpP mod)
CCS(=O)(=O)N1CCN=C1SCc1ccccc1	none
Cc1cc(=O)oc2ccc(OCC(=O)N3CCC(C)CC3)cc12	TDP1 cell noCPT 25.9µM, DT40 TDP1 CPT inconclusive, ClpP mod inconclusive
Cn1c(-c2ccc(Cl)nc2)nc2ccccc21	none
COc1ccc(-c2[nH]ncc2N=Nc2cc(C)cc(C)c2)cc1	IL-1B inflam inh -92, TDP1 cell noCPT 10µM, DT40 TDP1 CPT 0.21µM (no result: ClpP mod)
Cc1ccc(NC(=O)CCNS(=O)(=O)c2cc(Br)cnc2N)cc1Cl	IL-1B inflam inh inconclusive, TDP1 cell noCPT inconclusive, DT40 TDP1 CPT inconclusive
COc1nn(-c2ccccc2)c(=O)c(Cl)c1Cl	DRD3 antagonist -63.5, IL-1B inflam inh -96.1, TDP1 cell noCPT 4.61µM, DT40 TDP1 CPT 5.17µM
CC(C)CC(=O)NC(=S)NNC(=O)c1ccc(NC(=O)C2CCCCC2)cc1	DRD3 antagonist inconclusive, TDP1 cell noCPT 12µM, DT40 TDP1 CPT 21µM
O=C(Nc1nnc(S(=O)(=O)N2CCCc3ccccc32)s1)c1ccccc1Br	TDP1 cell noCPT inconclusive, DT40 TDP1 CPT inconclusive (no result: DRD3 antagonist, IL-1B inflam inh)
O=[N+]([O-])c1ccc(NNC(=S)Nc2ccccc2)cc1	DRD3 antagonist -93, TDP1 cell noCPT 2.8µM, DT40 TDP1 CPT 4.5µM
CC(C)(C)CC(=O)Nc1ccc(S(=O)(=O)NC2=NCCCCC2)cc1	none
